# From the supplement of paper PMC11417369
# ± gives the standard deviation of the averaged measurements. In all, about 25,000 sequences were measured (“ln(normalized median fluorescence intensity)”: median about 10, highest 2% from about 12 on). The list comes from a sample in which the highest values are over-represented; it also holds similar and randomly drawn sequences.
# Test system: PfAP2-G AP2 domain (GST-tagged)
# Assay: gcPBM binding intensity (ln(normalized median fluorescence intensity)); higher = stronger DNA binding
# Outline: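 The binding buffer was 1× PBS containing 1% milk, 0.2 mg/ml BSA, 0.5% salmon testes DNA and 0.03% Triton X-100. In it, GST-tagged P. falciparum DNA-binding domains expressed in E. coli were applied for 1 h to an Agilent 4 × 180k array of primer-extended double-stranded 36-bp intergenic genomic probes plus negative controls. Binding intensity, read with Alexa488 anti-GST antibody and a 488 nm scan, is the highest Masliner-normalised natural-log median intensity across replicate spots of either probe orientation.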
row,Sequence,gcPBM binding intensity (ln)
1,CCATTTACAAAAAGGAGTACACAAATATATGTTTAA [XGTACX_site649],11.6 ± 0.93
2,ATATATATATATGTGTGTACTTATTTATTTATTTGT [XGTACX_site549],11.5 ± 1
3,GGCAAATTTATTATACCCACATACATACATACATAC [XGTACX_negctrl_site186],10.8 ± 0.62
4,TTTGTTAATATAAAAACACACAAAAATAACATAAAA [CACACA_site2619],10.2 ± 0.22
5,CAATTTATAAAGAAAACACACATATACATAAATACA [CACACA_site4829],10.2 ± 0.16
6,AAAAAAAAAAAAAACACACAGAAATATATATATATT [CACACA_site832],9.82 ± 0.33
7,ATTTCTAGTTTAAGATGTACTTTAATAAAAATTATT [XGTACX_site4820],11 ± 0.77
8,TTTTTCATTTAGCTTTTACACACTATATATTATTGA [CACACA_site7888],9.905 ± 0.064
9,AATTAATGGGTACATACACACATATATACATACATA [CACACA_site742],11.4 ± 1
10,TAAATAAATATATGTACACACACAAATATATACATA [CACACA_site8577],11.4 ± 0.73
11,TTACTTAAGAAACACACACACAAAAAAAAAAAAAAA [CACACA_site946],9.91 ± 0.54
12,AAAAAAAAAAAAAGTACACACTTATAAAATATTATG [CACACA_site4639],11.6 ± 1.1
13,AAATCATATTCTTATTTTATTTTTTTTATTTTTTAT [XGTACX_negctrl_site166],9.55 ± 0.17
14,ATACATATATAATTATGTACGTATATTTTATATAAC [XGTACX_site4292],11.6 ± 0.91
15,ATGTATATATTTTTATGTACATATTTTTAATTTATA [XGTACX_site2982],11.4 ± 0.87
16,TTTGCTTCCAAAAGTCGTACAAAAAATATTAAATAT [XGTACX_site4171],11.6 ± 0.9
17,TGTTTGATGGTACACGTACACACCTTGCAAATATTT [CACACA_site888],11.8 ± 1.2
18,ATGCATATAACTACGTGTACAAATATACACAAATAC [XGTACX_site8811],11.4 ± 0.86
19,TATAAATAAATGCGTACACACTAATAAAAAAAAAAA [CACACA_site4630],11.6 ± 1.1
20,TTTGTTCATATGAAATGTACAAAAAAAAAAAAAAAA [XGTACX_site8849],10.8 ± 0.77
21,TATAAGAATAAAAAGGGTACATAAAATAATAATATA [XGTACX_site2355],11.3 ± 0.73
22,AGAAAAAAAAAAAAATGTACAGACTTTTTCTTATAA [XGTACX_site6481],11 ± 0.55
23,ATAGTCTTAATGACTACACACCTAACTATGCATGCA [CACACA_site5084],9.88

row,Sequence,gcPBM binding intensity (ln)
1,GCTTAATACAGAATAACACACAAAATAAATAAATAA [CACACA_site4041],10 ± 0.12
2,ATTTTGTTATTATATATATATATATATATATATATA [XGTACX_negctrl_site590],9.89 ± 0.49
3,GATATTTTTTTCGAAAGTACAAAAAAAAATATTTCC [XGTACX_site4389],11 ± 0.72
4,TATATATTATATATATGTACATAATTCCATGTTTAG [XGTACX_site3943],11.2 ± 0.81
5,AATACAATATAAAGGTGTACATATATATATATATAT [XGTACX_site68],11.4 ± 0.9
6,TTATAATTTTTCTATTGTACATTTAATAATATATAT [XGTACX_site7326],10.9 ± 0.47
7,TACATTTATAATAATACACACATAAATTTACATTTT [CACACA_site3463],10.1 ± 0.16
8,ATATAGTAAATTGGTAGTACATAAAATGATTTTATG [XGTACX_site4143],11.6 ± 0.95
9,TATTTCAAATGTTATGTGCACATATTAATCCTACTT [GTGCAC_site9738],10.5 ± 0.28
10,AAAAAAAAAAAAACTACACACATACAAATATTTATA [CACACA_site5430],9.875 ± 0.035
11,GAAAATAGCTAAAATACACACAATTAAAAATTATTA [CACACA_site3506],9.84 ± 0.16
12,ACAAAAATGAGATGGTGTACGCACAAATAAATAATA [XGTACX_site5221],11.7 ± 0.79
13,AAGAAATATATATATATATATATATATATATATGTA [TGCATGCA_negctrl_site442],9.67 ± 0.16
14,TATAAATTTTTATTTACATGCAGTTATTATTTCCAT [TGCATGCA_site41],10 ± 0.18
15,TTATTATGCTGAGTACGTACTTATATAAGAATAGCA [XGTACX_site2955],11.8 ± 1
16,ATATTTATTTATTTATGTACGCACACAGTTGATATT [XGTACX_site5808],11.7 ± 1
17,GTTGTTATATAAAGGAGTACATAATAACACAAATAT [XGTACX_site615],11.7 ± 1.2
18,GTATATCACACATTTGCATGTTGTCAATAGTTTATC [TGCATGCA_site134],10.23 ± 0.014
19,ATATAAAAAAAAAAAAGTACACATAAACAAATGCAT [XGTACX_site4241],11.7 ± 1
20,TACAGACATACATACACACATACATACAGACATACA [CACACA_site1941],10.1 ± 0.3
21,ATTCATTTTTTGGGGGGTACACCCTTTTAAACATTT [XGTACX_site4797],11.8 ± 1.3
22,TTCCCTTTTGTAAAATGTACATATATATTTAAACAA [XGTACX_site3263],11.2 ± 0.54
